From PubChem BioAssay (EPA / NIEHS) come the findings set out here.

The nature of assay [1]: ATG_CRE_CIS: Attagene CIS-FACTORIAL HepG2 Assay for human cAMP Responsive Element (CRE) binding protein 3 (AID 2282926). The conditions noted are these: HepG2 CRE cis-reporter, Attagene multiplexed mRNA; actives raise or lower the signal. The method in brief: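 Capillary electrophoresis of 6-FAM-labelled, HpaI-digested PCR products quantified reporter transcripts. These came from HepG2 transiently transfected with cis-element reporters and exposed to test chemicals for 24 hours, with DMSO defining baseline activity.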

Assay [2] in a line: ATG_CMV_CIS: Attagene CIS-FACTORIAL HepG2 Assay for human CMV (Internal Marker) (AID 2282928).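 Further: endpoint acts as a background internal control marker rather than a target.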 Particulars: HepG2 CMV promoter reporter, transcription factor profiling; actives raise or lower the signal. The method in brief: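 Bidirectional fits against DMSO are applied to reporter mRNA, read by RT-PCR with capillary electrophoresis, from HepG2 cells exposed 24 h. The endpoint serves as an internal CMV background marker within the cis-factorial reporter panel.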

The nature of assay [3]: ATG_DR4_LXR_CIS: Attagene CIS-FACTORIAL HepG2 Assay for human Liver X Receptor (LXR), DR4 submotif (AID 2282929). Particulars: HepG2 Attagene DR4 cis-reporter, mRNA transcription; actives raise or lower the signal. The method in brief: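 HepG2, transient MRTU transfection, cis-element (DR4) promoter; 24 h compound exposure; total RNA → oligo(dT) RT → PCR → 6-FAM primer extension → HpaI cut → CE. Gain/loss vs DMSO, bidirectional fit.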

The target of assay [4] is Aryl hydrocarbon receptor (Homo sapiens) (UniProt P35869). Nature of the assay: ATG_Ahr_CIS: Attagene CIS-FACTORIAL HepG2 Assay for human Aryl Hydrocarbon Receptor (Ahr) (AID 2282930). Particulars: HepG2 AhR cis-factorial reporter transcription; actives raise or lower the signal. The method in brief:
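Endogenous factor activity is tracked through cis-promoter reporter units transfected into HepG2 cells. Transcript levels at 24 h are read by fluorescent RT-PCR and capillary electrophoresis, with activity in either direction scored relative to DMSO.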

Assay [5] in a line: ATG_AP_1_CIS: Attagene CIS-FACTORIAL HepG2 Assay for human Activator Protein 1 (AP-1) (AID 2282931). Particulars: HepG2 Attagene cis-factorial AP-1 reporter mRNA; actives raise or lower the signal. The method in brief:
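Transient MRTU transfection of HepG2 → 24 h chemical treatment → RNA isolation, RT-PCR, 6-FAM labelling, HpaI digest → capillary electrophoresis. Fit: bidirectional, DMSO negative control.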

The nature of assay [6]: ATG_AP_2_CIS: Attagene CIS-FACTORIAL HepG2 Assay for human Activator Protein 2 (AP-2) (AID 2282932). Particulars: HepG2 AP-2 cis-reporter, Attagene transcription factor profiling; actives raise or lower the signal. The method in brief:
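Read-out: fluorescent reporter mRNA via RT-PCR and capillary electrophoresis, 24 h post-dose in transiently transfected HepG2. Endogenous factors drive cis-promoter reporters; gain or loss of signal fitted bidirectionally against DMSO.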

Assay [7] deals with Transcription factor E2F1 (Homo sapiens) (UniProt Q01094). Nature of the assay: ATG_E2F_CIS: Attagene CIS-FACTORIAL HepG2 Assay for human E2F Transcription Factor 1 (AID 2282935). Particulars: HepG2 Attagene cis-reporter, E2F reporter RNA transcripts; actives raise or lower the signal. The method in brief: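 Transient MRTU transfection of HepG2; 24 h compound exposure; RNA → oligo(dT) RT → PCR → FAM label → HpaI cut → CE fluorescence. Gain/loss of signal fit against DMSO.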

The nature of assay [8]: ATG_BRE_CIS: Attagene CIS-FACTORIAL HepG2 Assay for human Bone Morphogenetic Protein (BMP) Response Element (BRE) (AID 2282933). The conditions noted are these: HepG2 BMP response element reporter, Attagene transcription factor profiling; actives raise or lower the signal. The method in brief:
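Endogenous transcription factor activity at a BMP response element was monitored in transfected HepG2 cells 24 h after dosing. Fluorescent RT-PCR products were resolved by capillary electrophoresis, and activity was fitted in both directions versus DMSO.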

The target of assay [9] is Retinoic acid receptor alpha (Homo sapiens) (UniProt P10276). Kind of assay: ATG_DR5_RAR_CIS: Attagene CIS-FACTORIAL HepG2 Assay for human Retinoic Acid Receptor Alpha (RARE), DR5 submotif (AID 2282934). Particulars: HepG2 Attagene cis-factorial RARE DR5 reporter, mRNA; actives raise or lower the signal. The method in brief:
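After 24 h of chemical exposure, transiently transfected HepG2 cells were lysed for total RNA; the DR5-regulated reporter transcript was quantified via RT-PCR and capillary electrophoresis, with activity fitted bidirectionally against DMSO.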

Active and inactive are the calls of the source. How the source made its calls: active means hit-call score of the fitted dose curve at least 0.9, where 1 is the maximum; inactive means score below 0.9.

The term AC50 denotes the midpoint of the concentration-response curve, whichever way the signal moves.

Sequence of Retinoic acid receptor alpha (Homo sapiens) (P10276 whole entry, looked up): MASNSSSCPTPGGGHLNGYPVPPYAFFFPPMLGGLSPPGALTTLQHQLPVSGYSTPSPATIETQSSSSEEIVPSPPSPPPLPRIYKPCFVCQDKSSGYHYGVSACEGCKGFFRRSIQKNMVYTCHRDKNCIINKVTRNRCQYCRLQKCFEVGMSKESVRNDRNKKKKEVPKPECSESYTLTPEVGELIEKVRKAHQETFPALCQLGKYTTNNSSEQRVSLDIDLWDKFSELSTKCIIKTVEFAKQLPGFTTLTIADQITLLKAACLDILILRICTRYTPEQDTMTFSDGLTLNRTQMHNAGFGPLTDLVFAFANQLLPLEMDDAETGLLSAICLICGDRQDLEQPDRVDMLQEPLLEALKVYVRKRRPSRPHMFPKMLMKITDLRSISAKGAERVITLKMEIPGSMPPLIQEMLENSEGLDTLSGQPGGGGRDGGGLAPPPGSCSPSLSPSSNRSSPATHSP
Sequence of Transcription factor E2F1 (Homo sapiens) (Q01094 whole entry, looked up): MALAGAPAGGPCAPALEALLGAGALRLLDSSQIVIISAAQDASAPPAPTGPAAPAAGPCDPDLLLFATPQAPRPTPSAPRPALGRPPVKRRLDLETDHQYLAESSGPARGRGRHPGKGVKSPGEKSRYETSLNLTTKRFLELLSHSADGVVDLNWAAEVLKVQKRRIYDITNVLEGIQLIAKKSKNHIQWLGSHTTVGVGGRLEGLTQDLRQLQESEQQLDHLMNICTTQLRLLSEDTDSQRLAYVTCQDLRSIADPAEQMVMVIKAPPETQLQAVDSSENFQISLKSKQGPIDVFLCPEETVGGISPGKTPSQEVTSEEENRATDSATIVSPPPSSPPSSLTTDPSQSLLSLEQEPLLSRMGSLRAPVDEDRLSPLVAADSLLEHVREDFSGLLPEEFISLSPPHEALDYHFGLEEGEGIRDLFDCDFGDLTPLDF
Sequence of Aryl hydrocarbon receptor (Homo sapiens) (P35869 whole entry, looked up): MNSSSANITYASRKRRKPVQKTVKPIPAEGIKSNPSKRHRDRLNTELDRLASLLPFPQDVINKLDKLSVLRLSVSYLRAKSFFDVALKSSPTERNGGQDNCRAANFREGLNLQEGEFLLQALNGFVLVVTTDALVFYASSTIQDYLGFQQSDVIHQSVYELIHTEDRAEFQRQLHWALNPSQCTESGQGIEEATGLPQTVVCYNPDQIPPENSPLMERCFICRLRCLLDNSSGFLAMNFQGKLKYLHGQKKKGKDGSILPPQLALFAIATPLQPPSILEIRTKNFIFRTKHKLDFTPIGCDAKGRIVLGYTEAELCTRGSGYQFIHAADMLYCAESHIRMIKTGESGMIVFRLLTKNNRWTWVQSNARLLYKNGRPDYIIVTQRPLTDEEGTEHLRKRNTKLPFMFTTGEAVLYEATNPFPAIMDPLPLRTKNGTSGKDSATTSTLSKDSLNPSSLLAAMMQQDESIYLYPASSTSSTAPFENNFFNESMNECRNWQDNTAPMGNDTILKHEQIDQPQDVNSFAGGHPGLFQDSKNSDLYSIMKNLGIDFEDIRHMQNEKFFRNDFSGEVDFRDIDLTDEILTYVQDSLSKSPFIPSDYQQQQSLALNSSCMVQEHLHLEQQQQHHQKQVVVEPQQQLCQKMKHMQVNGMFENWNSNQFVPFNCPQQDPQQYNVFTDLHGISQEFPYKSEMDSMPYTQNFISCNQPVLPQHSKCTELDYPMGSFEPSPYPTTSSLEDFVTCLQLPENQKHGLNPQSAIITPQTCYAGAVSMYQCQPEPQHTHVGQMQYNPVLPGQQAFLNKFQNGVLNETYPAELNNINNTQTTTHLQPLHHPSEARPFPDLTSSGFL

`CC(C)c1ccc(C(C)C)cc1`: the call in assay [1], in [3], in assay [4], in assay [5], in [6] and in assay [7] was inactive. Moreover, in [2], the AC50 is 156 µM (active).

As to `CCCC(C)C=O` (stereo not given), the call in [1], in [2], in [3], in assay [4], in assay [5] and in [6] was inactive. Moreover, the outcome in assay [8] and in assay [7] was inactive.

As to `Cc1cccc(C)c1[N+](=O)[O-]`, the compound was classed as inactive in [1], in [2], in assay [3], in assay [5], in assay [6] and in assay [8]. In addition, the call in assay [9] and in assay [7] was inactive.

Regarding `CC(C)(N)CO`, the call in assay [1], in assay [2], in assay [3], in assay [4], in [5] and in [6] was inactive. Moreover, the outcome in assay [8] and in assay [7] was inactive.

Consider `CCCCCCCCCCCCN`, for which the result in [1], in [2], in assay [4], in [5], in assay [6] and in [8] was inactive. Besides, the compound was classed as inactive in [7]. For the same compound, in [3], the AC50 is 10.2 µM (active).

As for `C/C=C(\C)C(=O)OCc1ccccc1`, the call in assay [1], in assay [2], in assay [3], in assay [4], in [5] and in assay [6] was inactive. Also, the compound was called inactive in [8], in assay [9] and in assay [7].

As to `COC(C(=O)O)c1ccccc1` (stereo not given), the result in [1], in assay [2], in assay [3], in assay [4], in assay [5] and in [6] was inactive. Further, the call in assay [8] and in assay [7] was inactive.

With `O=c1[nH]nnc2ccccc12`, the compound was called inactive in assay [1], in assay [2], in assay [3], in assay [4], in assay [5] and in assay [6]. Also, the call in [8] and in [7] was inactive.

For the compound `C=CC(C)(O)CCC=C(C)CCC=C(C)C` (stereo not given), the AC50 in [1] was 126 µM (active); in assay [2], 183 µM (active); in [4], 51 µM (active); in assay [5], 154 µM (active). Moreover, the result in assay [3], in assay [8] and in assay [7] was inactive.

In the case of `O=C=NC1CCC(CC2CCC(N=C=O)CC2)CC1` (stereo not given), the AC50 was 28.4 µM (active) in assay [1], 64.8 µM (active) in assay [2], 179 µM (active) in [3] and 41.7 µM (active) in assay [8]. In addition, the outcome in [5] and in assay [7] was inactive.

In the case of `COc1cc(C(C)(C)C)c(O)c(C(C)(C)C)c1`, the outcome in [1], in [2], in assay [3], in [5], in [6] and in [8] was inactive. Besides, the compound was classed as inactive in [7].

Regarding `CCCCCC(CO)CCC` (stereo not given), the outcome in [1], in [2], in assay [3], in assay [4], in assay [5] and in assay [6] was inactive. Further, the outcome in assay [8], in assay [9] and in assay [7] was inactive.

With `O=[N+]([O-])c1ccc(C=Cc2ccc([N+](=O)[O-])cc2S(=O)(=O)O)c(S(=O)(=O)O)c1`, the call in [1], in assay [2], in [3], in [4], in [5] and in assay [8] was inactive. For the same compound, the result in assay [7] was inactive.

For `Nc1cc([N+](=O)[O-])ccc1Cl`, the result in assay [1], in assay [2], in assay [3], in assay [5], in assay [6] and in assay [8] was inactive. Moreover, the outcome in assay [7] was inactive. For the same compound, in assay [4], the AC50 was 20.2 µM (active).

`CO[Si](C)(OC)c1ccccc1`: the outcome in assay [1], in [2], in assay [3], in assay [5], in [6] and in assay [7] was inactive. Besides, the AC50 in assay [4] is 130 µM (active).

Consider `O=[N+]([O-])c1cc(C(F)(F)F)ccc1Cl`, for which the result in assay [1], in assay [2], in [3], in [4], in assay [5] and in assay [8] was inactive. In addition, in assay [7], the compound was called inactive.

In the case of `BrC1CCC(Br)C(Br)CCC(Br)C(Br)CCC1Br` (stereo not given), the compound was classed as inactive in assay [1], in [3], in [4], in assay [6], in [8] and in [7]. Moreover, the AC50 is 23.9 µM (active) in [2] and 36.2 µM (active) in [5].
